Reference: the supplement of paper PMC12494721
Counter-ions that a name gives are not always drawn.

Columns and labels:
Conditions in all cases: incubation time: 27 h, anaerobic, 37 °C;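 for the amine columns active = adjusted P below 0.05 in both replicates with a change the same way and a mean fold change under 0.8 or over 1.25; inactive = the rest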
[1] = tested on: Clostridium sporogenes DSM 1664; assay: growth (OD595) fold change vs plate DMSO controls (fold change (ratio)); higher = more growth
Method in brief: (§1)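 Anaerobic 27 h, 37 °C mGAM 96-well cultures were shaken, then read for absorbance at 595 nm. Values were blank-subtracted and corrected for compound background using 20 µM compound solutions in water. A calibration factor of 5 converted them to OD. Growth is the fold change versus the median of plate DMSO controls. Fold changes above 1.5 were set to NA, and values are the mean of 2 biological replicates.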

[2] = tested on: Escherichia coli IAI1; assay: as above
Method in brief: as §1

[3] = tested on: Klebsiella aerogenes DSM 30053; assay: as above
Method in brief: as §1

[4] = tested on: Ruminococcus gnavus DSM 108212; assay: as above
Method in brief: as §1

[5] = tested on: Klebsiella aerogenes DSM 30053; assay: fold change of Histamine concentration vs plate DMSO controls (fold change (ratio)); higher = more amine produced, active = hit call of the paper (significant change in both replicates, either direction)
Method in brief: (§2)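 Anaerobic mGAM cultures of four gut bacterial strains were grown at 37 °C for 27 h in 80 µL wells, starting at OD 0.1 before 1:1 dilution. Compounds were at 20 µM final (sweeteners 50 µM). Whole cultures were extracted with cold acetonitrile/methanol containing 0.1% formic acid and centrifuged. Amines were quantified by LC–triple-quadrupole MS (dynamic MRM) against external calibration curves and drift-corrected within batch. Each value is the fold change versus plate DMSO controls, averaged over 2 biological replicates.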

[6] = tested on: Clostridium sporogenes DSM 1664; assay: fold change of Tryptamine concentration vs plate DMSO controls (fold change (ratio)); higher = more amine produced, active = hit call of the paper (significant change in both replicates, either direction)
Method in brief: as §2

[7] = tested on: Ruminococcus gnavus DSM 108212; assay: as above
Method in brief: as §2

[8] = tested on: Escherichia coli IAI1; assay: fold change of Putrescine concentration vs plate DMSO controls (fold change (ratio)); higher = more amine produced, active = hit call of the paper (significant change in both replicates, either direction)
Method in brief: as §2

[9] = tested on: Klebsiella aerogenes DSM 30053; assay: as above
Method in brief: as §2

[10] = tested on: Escherichia coli IAI1; assay: fold change of Cadaverine concentration vs plate DMSO controls (fold change (ratio)); higher = more amine produced, active = hit call of the paper (significant change in both replicates, either direction)
Method in brief: as §2

[11] = tested on: Klebsiella aerogenes DSM 30053; assay: as above
Method in brief: as §2

[12] = tested on: Ruminococcus gnavus DSM 108212; assay: fold change of 2-Phenylethylamine concentration vs plate DMSO controls (fold change (ratio)); higher = more amine produced, active = hit call of the paper (significant change in both replicates, either direction)
Method in brief: as §2

Row | Compound | growth [1] | growth [2] | growth [3] | growth [4] | fold change of Histamine concentration [5] | fold change of Tryptamine concentration [6] | fold change of Tryptamine concentration [7] | fold change of Putrescine concentration [8] | fold change of Putrescine concentration [9] | fold change of Cadaverine concentration [10] | fold change of Cadaverine concentration [11] | fold change of 2-Phenylethylamine concentration [12]
1 | Nc1nc(=O)[nH]cc1F [Flucytosine] (20 µM) | 1.01 | 0.897 | 0.986 | 1.03 | 1.07 (inactive) | 0.924 (inactive) | 0.987 (inactive) | 0.875 (inactive) | 1.02 (inactive) | 0.968 (inactive) | 0.979 (inactive) | 1.01 (inactive)
2 | COc1ccc(C2CNC(=O)C2)cc1OC1CCCC1 (centres undefined) [Rolipram] (20 µM) | 0.936 | 0.98 | 1.03 | 0.936 | 0.951 (inactive) | 1.03 (inactive) | 1.03 (inactive) | 0.954 (inactive) | 0.989 (inactive) | 0.984 (inactive) | 1 (inactive) | 1.06 (inactive)
3 | CCN1CC(CCN2CCOCC2)C(c2ccccc2)(c2ccccc2)C1=O (centres undefined) [Doxapram hydrochloride] (20 µM) | 1.01 | 0.969 | 0.996 | 0.884 | 0.932 (inactive) | 1.09 (inactive) | 1.07 (inactive) | 0.977 (inactive) | 0.978 (inactive) | 1.01 (inactive) | 1.02 (inactive) | 1.08 (inactive)
4 | COc1ccc(-c2noc(CC(=O)O)c2-c2ccc(OC)cc2)cc1 [Mofezolac] (20 µM) | 0.876 | 1.01 | 1 | 1.21 | 1.05 (inactive) | 0.988 (inactive) | 0.979 (inactive) | 1.03 (inactive) | 1 (inactive) | 0.987 (inactive) | 0.993 (inactive) | 0.96 (inactive)
5 | CC(N)CCCC(C)(C)O (centres undefined) [Heptaminol hydrochloride] (20 µM) | 1.01 | 1.1 | 0.998 | 1.12 | 0.999 (inactive) | 0.988 (inactive) | 1.01 (inactive) | 1.05 (inactive) | 1 (inactive) | 1.04 (inactive) | 0.994 (inactive) | 1.05 (inactive)
6 | CC1(C)S[C@@H]2[C@H](NC(=O)C3(N)CCCCC3)C(=O)N2[C@H]1C(=O)O [Cyclacillin] (20 µM) | 0 | 1 | 1.02 | 0.0834 | 0.87 (inactive) | 0.0132 (active) | 0.0795 (active) | 0.887 (inactive) | 0.993 (inactive) | 1.36 (active) | 1 (inactive) | 0.0578 (active)
7 | CCC1(c2ccccc2)C(=O)NCNC1=O [Primidone] (20 µM) | 0.938 | 0.953 | 0.991 | 1.01 | 1.09 (inactive) | 0.973 (inactive) | 1.02 (inactive) | 0.982 (inactive) | 1.03 (inactive) | 0.999 (inactive) | 0.981 (inactive) | 1.03 (inactive)
8 | CC(=C(CCO)SSCC1CCCO1)N(C=O)Cc1cnc(C)nc1N (stereo in doubt) [Fursultiamine hydrochloride] (20 µM) | 1.08 | 1.03 | 0.989 | 0.992 | 1.04 (inactive) | 0.983 (inactive) | 0.969 (inactive) | 1.09 (inactive) | 1.01 (inactive) | 0.973 (inactive) | 0.986 (inactive) | 0.967 (inactive)
9 | O=C(O)C[C@H](O)C[C@H](O)/C=C/c1c(C2CC2)nc2ccccc2c1-c1ccc(F)cc1 [Pitavastatin calcium] (20 µM) | 1.08 | 1.01 | 0.996 | 1.12 | 1.03 (inactive) | 0.992 (inactive) | 0.997 (inactive) | 1.01 (inactive) | 1.01 (inactive) | 1 (inactive) | 0.997 (inactive) | 1.04 (inactive)
10 | OC[C@@H](O)[C@@H](O)[C@@H](O)[C@@H](O)CO [Allitol] (50 µM) | 0.907 | 1.08 | 1.11 | 0.986 | 0.908 (inactive) | 1 (inactive) | 0.953 (inactive) | 1.02 (inactive) | 1.03 (inactive) | 0.992 (inactive) | 1.02 (inactive) | 0.932 (inactive)
11 | CCOc1ccccc1OCCN[C@H](C)Cc1ccc(OC)c(S(N)(=O)=O)c1 [(R)-Tamsulosin hydrochloride] (20 µM) | 0.839 | 0.964 | 1.03 | 1.01 | 0.94 (inactive) | 0.98 (inactive) | 1.02 (inactive) | 1 (inactive) | 1.01 (inactive) | 1.01 (inactive) | 1 (inactive) | 0.976 (inactive)
12 | CC(C)N1CCN(c2ccc(OCC3COC(Cn4cncn4)(c4ccc(Cl)cc4Cl)O3)cc2)CC1 (centres undefined) [Terconazole] (20 µM) | 1.12 | 1 | 1.01 | 1 | 0.996 (inactive) | 0.976 (inactive) | 1 (inactive) | 1 (inactive) | 0.993 (inactive) | 0.989 (inactive) | 1 (inactive) | 0.977 (inactive)
